Compound activity: PubChem, several laboratories
An excerpt weighted towards active compounds, which were near 32% of everything screened.
CYP2C9 activ: CYP2C9 (human) activation | 1.4% of 96,000 active | P11712 | AID 1024 | activation factor at 5 µM | recombinant CYP2C9, luciferin-H conversion, luminescence; hits give high values; factor 1 = untreated enzyme, 0 = blocked;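 active = activation factor of 2 or more for CYP2C9 at a 5 µM dose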;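 also: 0 = sulfaphenazole-blocked wells and 1 = vehicle-only wells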
CYP2C19 activ: cytochrome P450 2C19 (human) activation | P33261 | recombinant CYP2C19, luciferin-H EGE luminescence; hits give high values; 0 = fully inhibited enzyme, 1 = untreated enzyme | activation factor at 5 µM | 96,000 tested, under 10 active | AID 1025;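 active = activation factor of at least 2 at 5 µM in the primary screen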;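 also: 0 = wells with 2.5 mM tranylcypromine and 1 = vehicle-only wells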
Target sequence (P33261 whole entry, looked up): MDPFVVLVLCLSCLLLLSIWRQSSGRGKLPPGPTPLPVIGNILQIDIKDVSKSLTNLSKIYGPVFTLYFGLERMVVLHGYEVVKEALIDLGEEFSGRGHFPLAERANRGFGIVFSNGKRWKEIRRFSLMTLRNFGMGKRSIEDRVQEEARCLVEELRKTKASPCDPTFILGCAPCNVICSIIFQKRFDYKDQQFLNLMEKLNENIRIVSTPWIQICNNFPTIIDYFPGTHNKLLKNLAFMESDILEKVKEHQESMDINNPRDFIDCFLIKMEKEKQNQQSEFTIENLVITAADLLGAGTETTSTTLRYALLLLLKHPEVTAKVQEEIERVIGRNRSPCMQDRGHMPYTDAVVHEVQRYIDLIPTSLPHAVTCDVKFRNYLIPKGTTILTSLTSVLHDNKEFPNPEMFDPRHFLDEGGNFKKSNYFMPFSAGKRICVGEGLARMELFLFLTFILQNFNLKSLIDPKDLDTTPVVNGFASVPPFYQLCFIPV
CYP2C19 inhib: human CYP2C19 inhibition | 21% of 96,000 active | CYP2C19 Supersomes, luciferin-H EGE luminescence, 30 min | inhibition, % at 5 µM | AID 778;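 active = CYP2C19 inhibition above a set limit at 5 µM in the primary screen, cut at about 50% in these data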;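 also: plate controls were negative control wells for no effect and 2.5 mM tranylcypromine positive control for full effect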
PostGolgi ctrl: inhibits growth of the yeast control strain; efflux-deficient yeast background strain, growth absorbance A615, 16 h; 5% of 98,000 active; inhibition, % at 10 µM
PostGolgi yeast: growth inhibition of a yeast mutant, post-Golgi transport screen | post-Golgi transport phenotypic cell assay | inhibition, % at 10 µM | 0.9% of 98,000 active | AID 739;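 also: yeast cells grown in 1536-well plates; yeast grown about 18 h at 30C before absorbance read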
CYP2C9 inh: blocks human cytochrome P450 2C9; P11712; CYP2C9 Supersomes, luciferin-H conversion, luminescence; inhibition, % at 5 µM; 20% of 96,000 active; AID 777;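 active = blocking of liver enzyme CYP2C9 beyond about 50% at 5 µM, limit read from the data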
* = called active by the depositor. Rule as the data show it, unless noted: active = inhibition above about 30%; inactive = the rest.

What do the screens show for `Cc1ccc(-c2nnc3ccc(SCC(=O)N4CCc5ccccc54)nn23)cc1`?
CYP2C9 activ: 0; CYP2C19 activ: 0.8; CYP2C19 inhib: 19.7; PostGolgi ctrl: 13.9; PostGolgi yeast: -9.8; CYP2C9 inh: 99.7*

What do the screens show for `O=C(Nc1ccc(Cl)cc1)OCc1cncs1`?
CYP2C9 activ: 0.1; CYP2C19 activ: 0; CYP2C19 inhib: 97.9*; PostGolgi ctrl: -6.2; PostGolgi yeast: 0.3; CYP2C9 inh: 88.9*

How did COc1cccc(N(CC(=O)NCCSc2ccc(Cl)cc2)S(C)(=O)=O)c1 do in these assays?
CYP2C9 activ: 0.8; CYP2C19 activ: 0.9; CYP2C19 inhib: 13.5; PostGolgi ctrl: 13.1; PostGolgi yeast: 1.0; CYP2C9 inh: 16.3

Results for Cc1cc(Nc2ccccc2)n(-c2ccccc2)n1 ?
CYP2C9 activ: 0.3; CYP2C19 activ: 0.1; CYP2C19 inhib: 89.9*; PostGolgi ctrl: 25.1; PostGolgi yeast: -8.5; CYP2C9 inh: 75.0*

How did COc1cc(NS(=O)(=O)c2ccc(NC(C)=O)cc2)ncn1 do in these assays?
CYP2C9 activ: 1; CYP2C19 activ: 0.9; CYP2C19 inhib: 8.3; PostGolgi ctrl: -1.6; PostGolgi yeast: -21.8; CYP2C9 inh: 2.7

Results for Fc1ccc(-c2cc3nc(-c4ccccc4)cc(N4CCOCC4)n3n2)cc1 ?
CYP2C9 activ: 0.8; CYP2C19 activ: 1.1; CYP2C19 inhib: -7.1; PostGolgi ctrl: 0.0; PostGolgi yeast: 2.5; CYP2C9 inh: 17.2

What do the screens show for `O=C(Nc1nc2c(s1)CCCC2)c1cccs1`?
CYP2C9 activ: 0.9; CYP2C19 activ: 0.7; CYP2C19 inhib: 25.2; PostGolgi ctrl: 11.1; PostGolgi yeast: -5.3; CYP2C9 inh: 13.8

What do the screens show for `O=C(CSc1nnc(-c2ccccc2O)o1)Oc1ccc(OCc2ccccc2)cc1`?
CYP2C9 activ: 1.1; CYP2C19 activ: 0.5; CYP2C19 inhib: 48.6; PostGolgi ctrl: -4.2; PostGolgi yeast: -12.6; CYP2C9 inh: -9.5

What do the screens show for `CN(C)C(=O)CSc1nnc([C@H](Cc2c[nH]c3ccccc23)NC(=O)OC(C)(C)C)o1`?
CYP2C9 activ: 0.9; CYP2C19 activ: 0.9; CYP2C19 inhib: 10.3; CYP2C9 inh: 13.4

How did CC(Sc1nnc(Cc2cccs2)n1C1CCCCC1)C(=O)NCc1ccco1 (configuration not stated) do in these assays?
CYP2C9 activ: 0.3; CYP2C19 activ: 0.6; CYP2C19 inhib: 43.3; PostGolgi ctrl: 21.5; PostGolgi yeast: -2.3; CYP2C9 inh: 75.0*

What do the screens show for `O=C(O)CC1(Cc2nc(-c3cccs3)no2)CCCC1`?
CYP2C9 activ: 1; CYP2C19 activ: 1.1; CYP2C19 inhib: -5.0; PostGolgi ctrl: 22.4; PostGolgi yeast: -11.3; CYP2C9 inh: 3.9

How did COc1ccc2[nH]c(=O)c(CN(Cc3ccco3)C(c3nnnn3Cc3ccccc3)C(C)C)cc2c1 (configuration not stated) do in these assays?
CYP2C9 activ: 0.3; CYP2C19 activ: 0.6; CYP2C19 inhib: 43.6; PostGolgi ctrl: -5.5; PostGolgi yeast: 6.6; CYP2C9 inh: 70.4*

What do the screens show for `CC(Sc1nnc(Cc2cccs2)n1C1CCCCC1)C(=O)N1CCc2ccccc21` (configuration not stated)?
CYP2C9 activ: 0.2; CYP2C19 activ: 0.2; CYP2C19 inhib: 77.6*; PostGolgi ctrl: 34.5*; PostGolgi yeast: -3.1; CYP2C9 inh: 76.1*

What do the screens show for `C=CCn1c(SCC(=O)NCc2ccc3c(c2)OCO3)nc2scc(-c3ccccc3)c2c1=O`?
CYP2C9 activ: 0.5; CYP2C19 activ: 0.6; CYP2C19 inhib: 37.2; PostGolgi ctrl: 18.8; PostGolgi yeast: 2.6; CYP2C9 inh: 54.5*

Results for Cc1cc(C)c(S(=O)(=O)N2CCN(c3ccc([N+](=O)[O-])c(-n4nc(C)cc4C)c3)CC2)c(C)c1 ?
CYP2C9 activ: 0.4; CYP2C19 activ: 0.8; CYP2C19 inhib: 18.4; PostGolgi ctrl: 7.1; PostGolgi yeast: -7.4; CYP2C9 inh: 60.2*

What do the screens show for `CC(C)CCNC(=O)C1CCN(C(=O)N(C)C)CC1`?
CYP2C9 activ: 1.1; CYP2C19 activ: 0.9; CYP2C19 inhib: 6.5; PostGolgi ctrl: 7.5; PostGolgi yeast: 9.6; CYP2C9 inh: -12.5

How did O=C(Nc1ccc(F)cc1)c1sc2cc(C(F)(F)F)cnc2c1-c1cccs1 do in these assays?
CYP2C9 activ: 0.7; CYP2C19 activ: 0.9; CYP2C19 inhib: 8.4; PostGolgi ctrl: 7.6; PostGolgi yeast: -7.5; CYP2C9 inh: 25.4

How did N=c1oc2c3c4c(cc2cc1C(=O)Nc1ccccc1)CCCN4CCC3 do in these assays?
CYP2C9 activ: 0.9; CYP2C19 activ: 0.9; CYP2C19 inhib: 11.1; PostGolgi ctrl: 10.1; PostGolgi yeast: 8.5; CYP2C9 inh: 7.2

What do the screens show for `Cn1cc(SCC(=O)NCc2ccc3c(c2)OCO3)c2ccccc21`?
CYP2C9 activ: 0.3; CYP2C19 activ: 0; CYP2C19 inhib: 99.9*; PostGolgi ctrl: 7.1; PostGolgi yeast: -14.4; CYP2C9 inh: 68.6*

Results for O=C(Oc1ccc(Br)cc1)C1CC(=O)N(c2ccc(F)cc2)C1 (configuration not stated) ?
CYP2C9 activ: 1; CYP2C19 activ: 1; CYP2C19 inhib: 1.4; PostGolgi ctrl: -5.7; PostGolgi yeast: -2.8; CYP2C9 inh: 3.3

Results for O=c1[nH]c(SCc2ccccc2Cl)nc2c1CCCC2 ?
CYP2C9 activ: 0.8; CYP2C19 activ: 1; CYP2C19 inhib: -4.1; PostGolgi ctrl: 10.2; PostGolgi yeast: -2.6; CYP2C9 inh: 21.4

How did CCCC(=O)Nc1nnc(Sc2ccc(N(C)C)cc2)s1 do in these assays?
CYP2C9 activ: 1.6; CYP2C19 activ: 0.1; CYP2C19 inhib: 94.1*; PostGolgi ctrl: 0.6; PostGolgi yeast: -13.3; CYP2C9 inh: -56.5

Results for COc1ccc(-n2ncc(S(=O)(=O)c3ccccc3)c2-c2ccc(Cl)cc2)cc1 ?
CYP2C9 activ: 0.3; CYP2C19 activ: 0.6; CYP2C19 inhib: 40.1; PostGolgi ctrl: 18.6; PostGolgi yeast: 14.9; CYP2C9 inh: 72.4*

What do the screens show for `Cc1ccc2[nH]c(=O)c(CN(Cc3ccco3)C(=O)c3cccs3)cc2c1`?
PostGolgi ctrl: 3.5; PostGolgi yeast: 6.1

What do the screens show for `COc1ccc(CCN2C(=O)C3C4CC(C5C(C(=O)N/N=C\c6ccc(Cl)cc6)=NOC45)C3C2=O)cc1OC` (configuration not stated)?
CYP2C9 activ: 0.5; CYP2C19 activ: 0.8; CYP2C19 inhib: 19.9; PostGolgi ctrl: 4.4; PostGolgi yeast: -6.0; CYP2C9 inh: 49.3

What do the screens show for `CC(=O)Nc1ccc2nc(-c3cccs3)[nH]c2c1`?
CYP2C9 activ: 1; CYP2C19 activ: 1.1; CYP2C19 inhib: -7.2; PostGolgi ctrl: -0.5; PostGolgi yeast: 8.9; CYP2C9 inh: 1.6

How did Cc1cc(OCC(=O)N2CCCC2)ccc1Cl do in these assays?
CYP2C9 activ: 0.8; CYP2C19 activ: 0.2; CYP2C19 inhib: 84.8*; PostGolgi ctrl: 0.3; PostGolgi yeast: 1.4; CYP2C9 inh: 20.4

Results for Clc1ccccc1-c1nn2c(COc3ccccc3)nnc2s1 ?
CYP2C9 activ: 0.2; CYP2C19 activ: 0.1; CYP2C19 inhib: 94.9*; PostGolgi ctrl: 22.1; PostGolgi yeast: -5.3; CYP2C9 inh: 81.6*

What do the screens show for `O=C(c1coc(=O)c(Br)c1)N1CCCc2ccccc21`?
CYP2C9 activ: 0.7; CYP2C19 activ: 0.9; CYP2C19 inhib: 8.0; PostGolgi ctrl: 26.6; PostGolgi yeast: 8.4; CYP2C9 inh: 26.4

How did CCOC(=O)C1=C(C)NC(SCC(=O)O)=C(C#N)C1c1ccco1 (configuration not stated) do in these assays?
CYP2C9 activ: 0.6; CYP2C19 activ: 1; CYP2C19 inhib: -1.9; PostGolgi ctrl: 20.8; PostGolgi yeast: 3.0; CYP2C9 inh: 41.2
